HNF4A DNA FP: change in binding of human HNF4 alpha to DNA. P41235. HNF4a-FITC DNA binding, fluorescence polarization, 1 h. activity change, % at 10 µM. 360,000 compounds, 0.3% hits; in the data active = activity change above about 30%, passing the limit was not always enough
IDE act: activators of human insulin-degrading enzyme in cells; P14735; HEK cells, FAbeta-B cleavage, fluorescence polarization; 0% vehicle, 100% cell-free pure enzyme wells; 340,000 compounds, 0.073% hits; activation, % at 5.96 µM;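 active = activation above the mean of all tested compounds plus 3 SD, set per screening campaign, cut at about 17% in these data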
TPT1 inh: blocks Candida albicans tRNA 2'-phosphotransferase | recombinant caTPT1, FP RNA substrate dephosphorylation | inhibition, % at 5 µM | 300,000 compounds, 0.81% hits | AID 1962;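 active = inhibition above the mean of all tested compounds plus 3 SD, set per screening campaign, cut at about 24% in these data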;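 also: plate controls were DMSO alone for no effect and ferristatin control at 100 nM for full effect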
IDE cell inh: inhibits human insulin-degrading enzyme in HEK cells; P14735; 320,000 compounds, 0.41% hits; AID 434962; FAbetaB cleavage, fluorescence polarization; inhibition, % at 5.59 µM;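 active = percent inhibition above the average of all tested compounds plus 3 SD, set per screening campaign, cut at about 16% in these data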;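 also: IDE supplied by intact live HEK cells; FP after avidin binding of uncleaved biotin substrate so inhibition keeps polarization high; 0% = DMSO wells and 100% = 60 µM reference IDE inhibitor Ii1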
CRFR2-BP ag: agonists of human CRF-binding protein/CRF-R2 receptor complex | AID 588473 | 350,000 compounds, 0.46% hits | activation, % at 13.2 µM | HEK293 CRF-R2/CRF-BP, calcium dye fluorescence (FLIPR); percent of saturating CRF peptide response;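 active = activation of at least 50%, plus an integration ratio under a set limit after plate pattern correction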;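 also: plate controls were neutral control wells without compound for no effect and CRF at EC100 for full effect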
caTPT1 confirm: TPT1 (C. albicans) inhibition, confirmation | inhibition, % at 5 µM | 2,400 compounds, 74% hits | recombinant caTPT1, fluorescence polarization, RNase T1 coupled | shares compounds with TPT1 inh;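 active = inhibition above the primary screen limit, the mean inhibition of all tested compounds plus 3 SD, cut at about 25% in these data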
RNase T1 counter: counter-screen for TPT1 inhibitors: inhibitors of Aspergillus oryzae RNase T1. 2,400 compounds, 83% hits. shares compounds with TPT1 inh. inhibition, % at 5 µM. RNase T1 cleavage, fluorescence polarization, 1536-well;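 active = inhibition above the solvent-only control well mean plus 3 SD, limit set per screening run, cut at about 23% in these data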;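 also: plate controls were DMSO wells with enzyme for no effect and wells without RNase T1 for full effect; inhibitors block cleavage so intact labeled substrate keeps polarization high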
IDE cell inh cf: confirmation of human insulin-degrading enzyme inhibitors in cells. shares compounds with IDE cell inh. HEK cells, FAbetaB cleavage, fluorescence polarization. 1,200 compounds, 51% hits. inhibition, % at 5.59 µM. AID 435028;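 active = mean inhibition across triplicate wells above the cutoff set by the earlier primary insulin-degrading enzyme screen, cut at about 16% in these data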;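 also: 0% = DMSO wells and 100% = 60 µM reference IDE inhibitor Ii1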
HEK293 tox: HEK cell cytotoxicity, counter-screen for IDE inhibitors. shares compounds with IDE cell inh. HEK293 cytotoxicity, ATP luminescence. inhibition, % at 5.59 µM. AID 449730. 1,200 compounds, 28% hits; in the data active = inhibition above about 22%;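 also: 0% = vehicle wells and 100% = reference cytotoxic drug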
Starred values were filed as active, the others as inactive; . = not tested or not shown; + = active, no number. In the library only some 1.4% were active in any assay of this set; here they are far more common.

SMILES	HNF4A DNA FP	IDE act	TPT1 inh	IDE cell inh	CRFR2-BP ag	caTPT1 confirm	RNase T1 counter	IDE cell inh cf	HEK293 tox
COCCCN(C(=O)CC1OC(=O)c2ccccc21)c1c(N)n(Cc2ccccc2)c(=O)[nH]c1=O (configuration not stated)	3.5	-6.3	3.5	0.2	0.6	.	.	.	.
CCC(C(=O)NC(CC(=O)O)c1ccc(Cl)cc1)c1ccccc1 (configuration not stated)	2.1	2.7	-0.6	0.7	-4.4	.	.	.	.
O=C(Cc1ccccc1)N/N=C/c1ccc(-c2ccc([N+](=O)[O-])cc2)o1	13.2	-1.8	23.0	6.3	10.7	.	.	.	.
Cc1ccc(C(=O)NCC(=O)OC(C)C(=O)Nc2ccc(N(C)C)cc2)s1 (configuration not stated)	-0.3	-3.7	-1.1	4.4	-1.7	.	.	.	.
O=C1c2cccc3c(N4CCCCC4)ccc(c23)C(=O)N1c1ccccc1O	-7.1	-115.5	71.6*	88.7*	258.9*	38.9*	50.4*	152.2*	18.3
COCCCN1C(=O)C(CC(=O)NC(c2ccccc2)c2ccccc2)CC(C(=O)N2CCCCCC2)=C1C (configuration not stated)	0.2	.	.	.	.	.	.	.	.
O=C(NCC(c1cccs1)N1CCOCC1)c1cc(S(=O)(=O)N2CCOCC2)ccc1F (configuration not stated)	1.8	-3.5	2.4	1.8	-0.2	.	.	.	.
COc1cc(/C=C2\SC(N)=NC2=O)cc(Cl)c1O	28.8	-42.0	43.3*	25.6*	6.7	60.2*	70.9*	46.6*	12.2
CC(OC(=O)/C(C#N)=C/c1ccc(N(C)C)cc1)C(=O)N(C)Cc1ccccc1 (configuration not stated)	135.9	-31.5	107.1*	29.6*	62.7*	114.8*	114.1*	36.6*	17.6
Cn1cc(/C=C2\SC(=S)N(NC(=O)c3ccccc3)C2=O)c2ccccc21	13.8	-53.6	137.2*	27.6*	71.9*	54.7*	61.5*	46.2*	15.2
Cc1c(C(=O)NCc2cccc(C(F)(F)F)c2)sc(=O)n1Cc1ccccc1F	-0.7	.	.	.	.	.	.	.	.
CCOC(=O)/C(=C/C=C1\Sc2cc(OCC)c(OCC)cc2N1CC)C(C)=O	-103.6	-128.5	+	163.1*	279.5*	148.7*	141.9*	92.0*	24.7*
O=C(N/N=C/C1=C(N2CCOCC2)C(=C\c2ccccc2)/CC1)Nc1ccccc1	3.3	-2.3	-1.2	0.9	0.9	.	.	.	.
CCOC(=O)/C(=C\C=C1/Sc2cc(OCC)c(OCC)cc2N1CC)C(C)=O	-90.3	-148.6	147.3*	127.8*	322.0*	122.8*	123.0*	40.8*	34.6*
CCn1c(C)cc(/C=C2/SC(=S)N(CC(=O)O)C2=O)c1C	44.2*	-33.6	83.1*	39.6*	14.2	94.3*	102.3*	36.2*	4.6
Cc1cc(/C=C2\SC(=S)NC2=O)cc(C)c1O	34.5*	-7.6	35.5*	16.4*	3.2	10.2	16.8	30.6*	11.3
COc1ccc(C(=O)NCC(C)NC(=O)c2ccc(OC)c(OC)c2)cc1OC (configuration not stated)	2.4	0.2	0.2	1.9	-1.1	.	.	.	.
C=CCn1c(=O)/c(=C/c2ccc(O)cc2)s/c1=C(/C#N)c1nnc2n1CCCCC2	79.5*	-111.1	118.5*	102.3*	40.6	119.1*	116.1*	88.4*	12.6
O=C(NCc1ccccc1)C1C(=O)Nc2ccccc2C(=O)N1c1ccc2c(c1)OCCO2 (configuration not stated)	0.1	.	.	.	.	.	.	.	.
Cc1onc(-c2ccccc2)c1NC(=O)OC(C)c1cccnc1 (configuration not stated)	-1.0	.	.	.	-3.2	.	.	.	.
CC(=Nc1ccc(C)cc1)c1sc2ccccc2c1O	13.8	-45.9	73.8*	25.1*	32.7	75.3*	87.0*	44.5*	18.8
Cc1cc(C(=O)N2CCCC(C)(C(=O)NS(=O)(=O)C3CC3)C2)n(C(C)(C)C)n1 (configuration not stated)	1.9	.	.	.	.	.	.	.	.
O=c1[nH]c2ccccc2nc1/C=C/c1ccccc1	-1.0	-1.3	-1.7	-5.3	-0.5	.	.	.	.
CS(=O)(=O)Nc1ccc(C2=NN(S(C)(=O)=O)C(c3ccccc3)C2)cc1 (configuration not stated)	1.5	-4.5	-1.2	10.9	-0.5	.	.	.	.

Compound activity (PubChem)
